PubChem BioAssay AID687001 (Broad Institute, 2013)
Potency and affinity values are given separately.

target: Protein S100-A4 (Homo sapiens) (UniProt P26447); assay: S100A4-myosin IIA binding inhibitor potency, dose response, biochemical, fluorescence polarization, cherry-picked hits (AID 687001); details: FP, S100A4/TAMRA-myosin IIA peptide binding; series mostly up to 11 µM; activity change, negative = inhibition: at the top concentration;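 note: 0% = DMSO neutral control wells and -100% = TFP positive control wells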
Sequence (P26447 whole entry, looked up): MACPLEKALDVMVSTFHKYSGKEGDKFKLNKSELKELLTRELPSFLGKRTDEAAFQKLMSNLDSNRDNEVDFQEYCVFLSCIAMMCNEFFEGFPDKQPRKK

Activity change, negative = inhibition, inactive:
Cc1cccn2c(=O)c3cc(C(=O)NC4CCCCCC4)sc3nc12 2.25%
COc1ccccc1CN1[C@H](CO)[C@H]2c3ccccc3N(C(=O)c3cccnc3)C[C@H]21 0.714%
COC(=O)CCC(C)C1CCC2C3CCC4CC(O)CCC4(C)C3=CC(=O)C12C (centres undefined) -0.405%
O=C(NCCc1ccco1)C(=O)NCC1OCCCN1S(=O)(=O)c1cc(F)ccc1F (centres undefined) -1.88%
O=C(c1ccccc1)c1ccc(C(=O)N2CCN(c3ccccc3O)CC2)cc1 -2.23%
O=C(NNC(=O)c1ccccc1F)c1cccc(-n2cccc2)c1 5.6%
COc1cccc(C2c3[nH]c4ccccc4c3C[C@H]3C(=O)N(C)CC(=O)N23)c1 (some centres undefined) -3.55%
N#Cc1cccc(-c2ccc3c(c2)[C@@H]2[C@@H](CCN2C(=O)c2ccncc2)[C@@H](CO)N3)c1 16.9%
CC(C)(C)C1CCSC2=NCCC[C@]2(c2ccccc2)C1 (some centres undefined) 1.02%
Cc1ccc(S(=O)(=O)Nc2ccc3c(c2)nc(CCN2CCN(c4ccccn4)CC2)n3C)cc1 1.65%
CCOCCCNC(=O)c1ccc2c(c1)N(CC)C(=O)c1ccccc1S2=O (centres undefined) -1.78%
CCN(CC)C(=O)c1ccccc1NS(=O)(=O)c1cccs1 1.48%
Cc1cc(Br)ccc1NC(=S)NC1CCCC1 0.376%
Cn1c2ccccc2c(=O)c2ccc(C#Cc3ccc(N)cc3)cc21 35.4%
O=C(Nc1ccccc1F)N[C@@H]1CC[C@H](CCNC(=O)C2CCCCC2)O[C@H]1CO 9.26%
CCc1ccc(C(=O)COC(=O)c2ccco2)cc1 -1.4%
O=C(c1ccc(Br)o1)N1CCC(Cc2ccccc2)CC1 -1.09%
COC(=O)Cc1c(C)nc(SCc2ccccc2)[nH]c1=O -0.468%
COc1cc2c3nnc(-c4ccc(F)cc4)c-3cn(Cc3ccc(C)cc3)c2cc1OC -30.6%
C[C@@H]1CN([C@@H](C)CO)C(=O)CCCn2nncc2CO[C@@H]1CN(C)S(=O)(=O)c1ccccc1 -4.68%
O=C(NCC[C@H]1CC[C@H](NS(=O)(=O)c2ccccc2)[C@@H](CO)O1)c1cc(Cl)cc(Cl)c1 5.01%
CO[C@H]1CN(C)C(=O)c2cc(NC(=O)Nc3ccc4c(c3)OCO4)ccc2OC[C@@H](C)NC[C@@H]1C 1.91%
O=C(COC(=O)CCCN1C(=O)c2cccc3cccc(c23)C1=O)NC1CCS(=O)(=O)C1 (centres undefined) -3.93%
Cc1cccc2c(CC(=O)Nc3ccccc3)noc12 -11.4%
C[C@@H]1ON(C)[C@H]2C[C@H]3c4[nH]c5ccccc5c4CCN3C(=O)[C@@H]12 8.57%
O=C(C[C@@H]1CC[C@@H]2[C@H](COC[C@H](O)CN2C(=O)c2cccnc2)O1)NCc1ccc(Cl)cc1 92.5% [at 5.6 µM]
O=C(C[C@@H]1CC[C@@H](NC(=O)CC2CC2)[C@H](CO)O1)NCc1ccc(Cl)cc1 3.57%
CC(=O)Nc1cccc(C(=O)NC2CCCc3c2cnn3-c2ccccc2F)c1 (centres undefined) -12.2% [at 5.6 µM]
CC(C)NC(=O)N1[C@@H](CO)[C@@H](c2ccccc2)C12CN(C(=O)Cc1cccnc1)C2 3.57%
Cc1nn(-c2ccc(N3CCOCC3)nn2)c(C)c1CCC(=O)N1CCN(C)CC1 -0.085%
CCN1CCN(CCNC(=O)c2cc(Cl)c(NC(=O)C3=C(C)OCCS3)cc2OC)CC1 17.9%
O=C(Nc1ccc2c(c1)CN(Cc1ccco1)CC2)C1CCCO1 (centres undefined) 8.73%
CC(C)Cc1cc(C(=O)NCCCN2CCOCC2)no1 -0.225%
COC(=O)[C@@]12C[C@@H](CC(=O)N3CCN(C(=O)c4ccco4)CC3)C(=O)N(CCc3ccc(OC)c(OC)c3)C1=CCC(C)(C)C2 -1.37%
Cn1cccc1C(=O)NNC(=O)c1ccccc1Br 1.23%
O=S(=O)(NCC(c1ccc2c(c1)OCO2)N1CCN(c2ccccc2)CC1)c1ccccc1 (centres undefined) 1.36%
Cc1ccc(NC(=O)COC(=O)c2ccccc2F)cc1S(=O)(=O)N1CCCCC1 5.19%
CC(NC(=O)COC(=O)c1cc([N+](=O)[O-])ccc1N1CCOCC1)c1ccc(F)cc1 (centres undefined) 7.4%
Cc1ccc(S(=O)(=O)Nc2ccc3c(c2)C(=O)N([C@H](C)CO)C[C@@H](C)[C@H](CN(C)S(C)(=O)=O)OCCCC[C@@H](C)O3)cc1 6.54%
